ELG1 DNA repair: ELG1-dependent DNA repair inhibition; HEK293T ELG1-luciferase reporter, luminescence, 16 h; DNA damage induced by 5-fluorouridine; Potency, µM (series often up to 46.1 µM), usual class: inhibitors; 330,000 tested, 2.3% active; also: nearly all actives have a fitted effect of over 55% in size
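5-Fluorouridine DNA damage + compound/DMSO, 2,000 cells/well, 16 h, 37 °C/5% CO2. ONE-Glo, 30 min RT, luminescence. Readout = decrease in reporter signal.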
SW480 rereplic: induces DNA re-replication in SW480 colon adenocarcinoma cells. SW480 DNA re-replication, Hoechst DNA content imaging, 48 h. Potency, µM (series often up to 46.1 µM), hits mostly activators. 340,000 tested, 1.8% active; also: nearly all actives have a fitted effect of over 55% in size
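First, 250 cells per well were seeded. Next, compound or vehicle (23 nL) was pinned in, plates sat 48 hr at 37 C. Finally Hoechst was added for 40 min before fluorescence scanning.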
KB-3-1 cytotox: kills parental KB-3-1 adenocarcinoma cells | KB-3-1 viability, CellTiter-Glo ATP luminescence, 72 h | Potency, µM (series often up to 46.1 µM), actives largely listed as cytotoxic | 400,000 tested, 1.4% active; also: nearly all actives have a fitted effect of over 60% in size
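Parental KB-3-1 viability, qHTS format: 72 h compound exposure, 37 °C; CellTiter-Glo; media-only wells and DMSO plates as controls; concentration-effect fits on corrected data.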
MCF10A rereplic: induces DNA re-replication in MCF 10a normal breast cells; MCF 10A DNA re-replication, Hoechst nuclear intensity, 48 h; Potency, µM (titrated, usually from 46.1 µM), actives largely listed as activators; 350,000 tested, 2.9% active; also: nearly all actives have a fitted effect of over 50% in size
KB-V1 cytotox: KB-V1 MDR subline cytotoxicity | KB-V1 MDR cells viability, CellTiter-Glo, 72 h | Potency, µM (doses to about 46.1 µM), actives largely listed as cytotoxic | 400,000 tested, 3.4% active; also: nearly all actives have a fitted effect of over 60% in size
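Cells of the MDR subline KB-V1 are plated, dosed with compound at multiple concentrations, and incubated 72 h at 37 degrees C; CellTiter-Glo is then added and luminescence read after 10 min.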
A number is an active result; n = inactive; u = inconclusive; x = not tested or not shown; ! = not active in a repeat. The list is not random: actives were taken first. Their share in the collection is about 8.1%. Calls follow the shape of the dose curve; as a rule, active = well fitted curve in the direction sought with a large enough effect; inconclusive = small, poorly fitted or top-dose-only effect, or another doubt; inactive = no such curve, though single readings can be large; an effect the other way counts as inactive or inconclusive.

SMILES | ELG1 DNA repair | SW480 rereplic | KB-3-1 cytotox | MCF10A rereplic | KB-V1 cytotox
CC(=O)N1CCCc2cc(S(=O)(=O)N3CCC(N(C)C(C)C)CC3)ccc21 | x | x | n | x | n
COCCCn1c(=NC(C)=O)c(C#N)cc2c(=O)n3cccc(C)c3nc21 | n | 5.8µM | n | 18.4µM | n
Cc1ccc(C)c(Oc2nc3c(c(=O)n(C)c(=O)n3C)n2Cc2ccccc2)c1 | x | x | n | x | u
Cc1ccc(OCCn2c(CNc3cccc(C)c3)nc3ccccc32)cc1 | x | x | n | x | n
CC(=O)c1ccc(NC(=O)N2CCN(c3cccc(Cl)c3)CC2)cc1 | u | n | n | u | 23µM
O=C1[C@@H]2Cc3c([nH]c4ccccc34)[C@@H](c3ccccc3)N2C(=O)[C@@H]2Cc3c([nH]c4ccccc34)[C@@H](c3ccccc3)N12 | n | 23µM | x | u | x
CCOC(=O)c1[nH]c(C)c(C(=O)OCC(=O)NCc2ccc(OC)c(OC)c2)c1C | 11µM | n | n | n | n
Cn1c(=O)c2c(nc(Oc3ccccc3)n2C)n(C)c1=O | 16µM! | n | n | n | n
CCCCCCn1c(=O)[nH]c2c(c1=O)CCC2 | n | n | n | n | n
Cc1ccc(NC(=O)c2cccc(OCc3c(C)noc3C)c2)cc1S(=O)(=O)Nc1ccccc1Cl | u | u | n | u | 7.3µM
Cc1nc2sc(C(c3ccccc3)N3CCOCC3)c(O)n2n1 (configuration not stated) | n | 16.4µM | n | 4.61µM | n
COc1cc(-c2c(-c3cc(OC)c(OC)c(OC)c3)noc2C)ccc1F | u | 1.3µM | 0.33µM! | u | 0.41µM
CCCCCCN[C@H]1CCC2C3CC=C4C[C@@H](O)CC[C@]4(C)C3CC[C@@]21C (some centres not stated) | n | 8.2µM | u | u | u
CN1CCN(S(=O)(=O)c2cccc(C(=O)N(C)CC(=O)Nc3ccc(F)c(F)c3F)c2)CC1 | n | n | n | u | n
O=C1[C@@H](Oc2ccccc2)[C@@H](c2ccncc2)N1c1ccncc1 | u | n | n | 0.18µM | n
COc1cc(/C=C2\SC(N)=NC2=O)ccc1O | 10.3µM | n | u | u | u
Cn1cnc(S(=O)(=O)N2CCCCC2c2cc(C(=O)NCc3ccc(Cl)c(Cl)c3)no2)c1 (configuration not stated) | x | x | n | x | n
O=C(Nc1cc(=O)c2ccccc2o1)N1CCCCC1 | 15µM | n | n | u | 12µM
O=C(COc1ccc(Cl)cc1Cl)NCc1ccncc1 | n | n | n | n | 18µM
Cc1ccc(NS(=O)(=O)c2ccc(C(=O)NC3CCN(Cc4ccccc4)CC3)cc2)cc1 | u | 18µM | x | n | x
Cc1ccc(S(=O)(=O)N2C[C@@H]3[C@H]4CC[C@H](C4)[C@@H]3[C@@H](C)[C@@H]2c2ccn([Si](C(C)C)(C(C)C)C(C)C)c2)cc1 | n | n | n | n | n
O=C(COc1ccc(C(=O)NCCN2CCOCC2)cc1)Nc1cccc(C(F)(F)F)c1 | n | n | n | n | n
CCOC(=O)c1c(NC(=O)Cc2cccs2)sc(C)c1C | n | n | n | 3.66µM | u
Cc1ccc(NC(=O)CS(=O)CC(=O)Nc2cnc3ccccc3c2)cc1Cl (configuration not stated) | n | n | n | n | n
Cc1cccn2c(=O)c3cc(C(=O)NC4CCCCC4)c(=N)n(Cc4ccccc4)c3nc12 | n | 2.31µM | u | 2.06µM | u
SMILES | ELG1 DNA repair | SW480 rereplic | KB-3-1 cytotox | MCF10A rereplic | KB-V1 cytotox
CCOc1ccccc1N(C)C(=O)Cn1cnc2onc(-c3ccc(F)cc3)c2c1=O | x | x | n | x | u
CC[C@@H]1[C@H]2CCCC(=O)N3CC[C@@H](C[C@@H]1OC(=O)Nc1ccc4c(c1)OCO4)[C@@H]23 | x | x | n | x | n
CCCn1cc(S(=O)(=O)c2ccc(Cl)cc2)c(=O)c2cc(OC)ccc21 | n | u | u | u | 7.3µM
COc1ccccc1Nc1ncnc2c1c(C)c(C)n2CCCN(C)C | n | 20.6µM | n | u | n
Cc1c(C(=O)N2CCN(CC(=O)Nc3ccccc3Cl)CC2)oc2ccc(Br)cc12 | n | n | n | 23µM | n
CCCCn1c(SCC(=O)Nc2cc(C(F)(F)F)cc(C(F)(F)F)c2)nnc1C(CC)N(C)C (configuration not stated) | n | u | n | u | 15µM
CCCN(C)C1CN(Cc2cn(Cc3ccc(OC)cc3)nn2)S(=O)(=O)C1 (configuration not stated) | x | x | n | x | n
CC1(C(=O)NS(=O)(=O)c2ccccc2)CCN1C(=O)CC(c1ccccc1)c1ccccc1 (configuration not stated) | x | x | n | x | n
CNC(=S)NCc1ccc2[nH]c3c(c2c1)CCCC3 | n | n | n | n | u
CCC(CO)Nc1ncnc2c1cnn2-c1ccc(C)cc1 (configuration not stated) | x | x | n | x | u
Nc1ccccc1SCC(=O)N1CCc2ccccc21 | u | n | n | n | n
CCOC(=O)C(=CNc1cc(C)ccc1[N+](=O)[O-])C(=O)OCC | u | n | n | n | u
CCN(CC)S(=O)(=O)c1cccc(NC(=O)CN2C(=O)NC3(CCOc4ccccc43)C2=O)c1 (configuration not stated) | n | u | n | n | n
